Results filed as inconclusive are left out. Values without a mark were called inactive. The source made the active and inactive calls. The call rests on the fitted dose curve; in most records, active means well fitted curve in the direction sought with a large enough effect; inconclusive means small, poorly fitted or top-dose-only effect, or another doubt; inactive means no such curve, though single readings can be large; an effect the other way counts as inactive or inconclusive.

The values that follow come from PubChem BioAssay (NCATS).

Assay [1] can be described thus: Quantitative High-Throughput drug screen in 47 multiple myeloma cell lines against the NCATS MIPE library collection: KMS20_JCRB cell viability assay (AID 1918973). Further: nearly all actives have a fitted effect of over 45% in size. The method in brief:
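Viability readout: CellTiter-Glo luminescence following 5 min room-temperature incubation with reagent. Prior exposure: 48 h, 37C, humidified 5% CO2, 500 cells per well.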

Assay [2] can be described thus: Quantitative High-Throughput drug screen in 47 multiple myeloma cell lines against the NCATS MIPE library collection: KMS26_JCRB cell viability assay (AID 1918975). Further: nearly all actives have a fitted effect of over 45% in size. The method, boiled down: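 Myeloma cells (500 per well) were exposed to MIPE 4.0 compounds by pin transfer and incubated 48 hours at 37C, 5% CO2. Viability was read as ATP by CellTiter-Glo luminescence, normalised to DMSO (100%) and media-only (0%) wells.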

A short description of assay [3]: Quantitative High-Throughput drug screen in 47 multiple myeloma cell lines against the NCATS MIPE library collection: MMM1_PLB cell viability assay (AID 1918976). Further: nearly all actives have a fitted effect of over 35% in size. The method in brief:
(§1)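 Inhibition of viability over 48 h was scored by ATP content (CellTiter-Glo) in 500-cell wells. Zero and full viability were defined by media-only and DMSO-only wells.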

The nature of assay [4]: Quantitative High-Throughput drug screen in 47 multiple myeloma cell lines against the NCATS MIPE library collection: MOLP8_DSMZ cell viability assay (AID 1918977). Further: nearly all actives have a fitted effect of over 45% in size. The method, boiled down:
as §1

The nature of assay [5]: Quantitative High-Throughput drug screen in 47 multiple myeloma cell lines against the NCATS MIPE library collection: NCIH929_DSMZ cell viability assay (AID 1918978). Further: nearly all actives have a fitted effect of over 35% in size. The method in brief:
as §1

Assay [6] can be described thus: Quantitative High-Throughput drug screen in 47 multiple myeloma cell lines against the NCATS MIPE library collection: OCIMY1_PLB cell viability assay (AID 1918979). Further: nearly all actives have a fitted effect of over 35% in size. The method in brief: as §1
Assay [7] in a line: Quantitative High-Throughput drug screen in 47 multiple myeloma cell lines against the NCATS MIPE library collection: MM1S_ATCC cell viability assay (AID 1918980). Further: nearly all actives have a fitted effect of over 45% in size. The method, boiled down:
as §1

Assay [8] can be described thus: Quantitative High-Throughput drug screen in 47 multiple myeloma cell lines against the NCATS MIPE library collection: MM1R_ATCC cell viability assay (AID 1918981). Further: nearly all actives have a fitted effect of over 35% in size. The method in brief:
as §1

Assay [9] is described as follows: Quantitative High-Throughput drug screen in 47 multiple myeloma cell lines against the NCATS MIPE library collection: LP1_DSMZ cell viability assay (AID 1918982). Further: nearly all actives have a fitted effect of over 35% in size. The method in brief:
as §1

Assay [10] can be described thus: Quantitative High-Throughput drug screen in 47 multiple myeloma cell lines against the NCATS MIPE library collection: KMS28PE_JCRB cell viability assay (AID 1918983). Further: nearly all actives have a fitted effect of over 35% in size. The method, boiled down: as §1
The nature of assay [11]: Quantitative High-Throughput drug screen in 47 multiple myeloma cell lines against the NCATS MIPE library collection: L363_DSMZ cell viability assay (AID 1918984). Further: nearly all actives have a fitted effect of over 40% in size. The note with it: L363 myeloma viability, CellTiter-Glo ATP luminescence, 48 h; viability (% of control): at 45.8 µM (top of the series). The method, boiled down:
as §1

Assay [12] in a line: Quantitative High-Throughput drug screen in 47 multiple myeloma cell lines against the NCATS MIPE library collection: OCIMY5_PLB cell viability assay (AID 1918988). Further: nearly all actives have a fitted effect of over 65% in size. The method in brief:
as §1

A short description of assay [13]: Quantitative High-Throughput drug screen in 47 multiple myeloma cell lines against the NCATS MIPE library collection: XG6_PLB cell viability assay (AID 1919865). Further: nearly all actives have a fitted effect of over 40% in size. The method, boiled down: as §1
Assay [14] in a line: Quantitative High-Throughput drug screen in 47 multiple myeloma cell lines against the NCATS MIPE library collection: XG1_PLB cell viability assay (AID 1919866). Further: nearly all actives have a fitted effect of over 35% in size. The method, boiled down: as §1
Assay [15] is described as follows: Quantitative High-Throughput drug screen in 47 multiple myeloma cell lines against the NCATS MIPE library collection: KMS34_JCRB cell viability assay (AID 1918985). Further: nearly all actives have a fitted effect of over 40% in size. The method in brief: as §1
Assay [16] in a line: Quantitative High-Throughput drug screen in 47 multiple myeloma cell lines against the NCATS MIPE library collection: SKMM1_PLB cell viability assay (AID 1919863). Further: nearly all actives have a fitted effect of over 35% in size. To be noted: SKMM1 myeloma viability, CellTiter-Glo ATP, 48 h; viability: stronger effect = lower value. The method in brief:
as §1

The nature of assay [17]: Quantitative High-Throughput drug screen in 47 multiple myeloma cell lines against the NCATS MIPE library collection: U266_ATCC cell viability assay (AID 1919864). Further: nearly all actives have a fitted effect of over 35% in size. The method, boiled down: as §1
Assay [18] is described as follows: Quantitative High-Throughput drug screen in 47 multiple myeloma cell lines against the NCATS MIPE library collection: OCIMY7_PLB cell viability assay (AID 1918987). Further: nearly all actives have a fitted effect of over 65% in size. To be noted: OCI-MY7 myeloma viability, CellTiter-Glo ATP, 48 h; viability (% of DMSO): at 45.8 µM (top of the series). The method in brief: as §1
Assay [19] in a line: Quantitative High-Throughput drug screen in 47 multiple myeloma cell lines against the NCATS MIPE library collection: OPM1_PLB cell viability assay (AID 1918989). Further: nearly all actives have a fitted effect of over 40% in size. The method, boiled down:
as §1
Potency means the concentration at half of the fitted maximal effect.

For `Clc1ccc(C2(c3ccc(-c4cn[nH]c4)cc3)CCNCC2)cc1`, the Potency in assay [1] is 5.26 µM (active); in assay [2], 20.9 µM (active); in assay [3], 1.48 µM (active); in [4], 20.9 µM (active); in assay [5] it was 2.96 µM (active); in assay [6] it was 23.5 µM (active). Also, the Potency in assay [7] is 14.8 µM (active); in assay [8], 10.5 µM (active); in [9], 23.5 µM (active); in assay [10], 14.8 µM (active); in assay [11] it was 2.35 µM (active); in [12] it was 16.6 µM (active). Further, the values for the Potency in [13] and in assay [14] were 3.72 µM (active) and 18.7 µM (active), respectively.

As for `CN(C)CCOc1ccc(-c2nc(-c3ccc4c(c3)CCC4=NO)c(-c3ccncc3)[nH]2)cc1`, the Potency in assay [1] is 6.62 µM (active); in [2], 18.7 µM (active); in assay [3] it was 20.9 µM (active); in [4], 14.8 µM (active); in [5], 16.6 µM (active); in assay [6] it was 20.9 µM (active). The Potency in [7] is 18.7 µM (active); in assay [8], 18.7 µM (active); in [9], 20.9 µM (active); in assay [10] it was 23.5 µM (active); in assay [15], 13.2 µM (active); in [12], 23.5 µM (active). The Potency in [16] was 20.9 µM (active); in [17] it was 26.4 µM (active); in assay [13] it was 16.6 µM (active); in assay [14], 18.7 µM (active).

Consider `C[C@H]1COC2=C1C(=O)C(=O)c1c2ccc2c1CCCC2(C)C`, for which the Potency in [1] is 10.5 µM (active); in assay [2], 29.6 µM (active); in assay [3], 13.2 µM (active); in assay [4], 20.9 µM (active); in [7] it was 26.4 µM (active); in assay [8] it was 20.9 µM (active). For the same compound, the Potency is 18.7 µM (active) in assay [9], 13.2 µM (active) in assay [18], 20.9 µM (active) in assay [12] and 14.8 µM (active) in assay [16]. For the same compound, the Potency result in assay [6] and in assay [11] was “inactive” throughout.

For the compound `CCN(CC)CCCCNc1nc2cc(Cl)c(Cl)cc2nc1-c1ccc(-c2cccs2)s1`, the Potency in assay [1] was 4.69 µM (active); in assay [2] it was 13.2 µM (active); in assay [3] it was 9.35 µM (active); in [4], 8.33 µM (active); in assay [6], 14.8 µM (active); in assay [7], 11.8 µM (active). Also, the Potency in assay [8] is 9.35 µM (active); in assay [9], 8.33 µM (active); in assay [10], 18.7 µM (active); in assay [11], 5.9 µM (active); in assay [15], 16.6 µM (active); in assay [12], 7.43 µM (active). The Potency is 5.9 µM (active) in [19]; 16.6 µM (active) in assay [16]; 23.5 µM (active) in [17]; 8.33 µM (active) in assay [13]; 8.33 µM (active) in assay [14].

`Oc1cc(O)cc(C=Cc2ccc(O)c(O)c2)c1`: the Potency in [1] was 2.96 µM (active); in assay [2], 23.5 µM (active); in assay [3] it was 23.5 µM (active); in [4], 18.7 µM (active); in assay [5] it was 6.62 µM (active); in [7] it was 26.4 µM (active). Further, the Potency was 20.9 µM (active) in [8]; 11.8 µM (active) in assay [15]; 5.26 µM (active) in [18]; 20.9 µM (active) in assay [12]; 16.6 µM (active) in [19]; 23.5 µM (active) in assay [16]. For the same compound, the Potency is 5.26 µM (active) in assay [13] and 8.33 µM (active) in assay [14].

For `CCOC(=O)[C@H](CCc1ccccc1)N[C@@H](C)C(=O)N1CCCC1C(=O)O` (some centres not stated), the Potency result in assay [1], in assay [2], in assay [4], in assay [5], in assay [6] and in assay [9] was “inactive” throughout. Further, in assay [10], the Potency result was “inactive”. Moreover, the Potency in [7] was 10.5 µM (active); in assay [17], 20.9 µM (active); in assay [13], 23.5 µM (active); in assay [14] it was 23.5 µM (active).

For `CSc1cccc(Nc2ncc3cc(-c4c(Cl)cccc4Cl)c(=O)n(C)c3n2)c1`, the Potency in assay [1] was 0.0105 µM (active); in assay [2] it was 9.35 µM (active); in [4], 0.833 µM (active); in assay [5], 13.2 µM (active); in assay [8], 2.35 µM (active); in [10] it was 2.35 µM (active). Also, the Potency was 1.48 µM (active) in [15]; 0.0935 µM (active) in assay [18]; 0.296 µM (active) in assay [12]; 1.87 µM (active) in assay [16]; 0.118 µM (active) in assay [13].

In the case of `C[C@@H]1[C@H](C)CC[C@]2(C(=O)O)CC[C@]3(C)C(=CC[C@@H]4[C@@]5(C)CC[C@H](O)C(C)(C)[C@H]5CC[C@]43C)[C@@H]12`, the Potency result in [1], in assay [5], in [7], in [11] and in assay [19] was “inactive” throughout. Besides, the Potency is 19.1 µM (active) in assay [2]; 21.5 µM (active) in assay [3]; 54 µM (active) in assay [6]; 21.5 µM (active) in assay [8]; 38.2 µM (active) in assay [10]; 34 µM (active) in assay [15]. For the same compound, the Potency was 1.52 µM (active) in assay [12], 24.1 µM (active) in [16] and 1.36 µM (active) in assay [14].

On to `CS(=O)(=O)c1ccc(C2=C(c3ccccc3)C(=O)OC2)cc1`, for which the Potency entry in assay [1], in [2], in assay [4], in assay [5], in assay [6] and in assay [8] was “inactive” each time. Moreover, the Potency result in [9], in [10], in [11], in assay [15], in assay [19] and in assay [13] was “inactive” each time. In addition, the viability in assay [16] is 152%.

In the case of `C[C@@H]1C[C@H]2[C@@H]3CCC4=CC(=O)C=C[C@]4(C)[C@@]3(F)[C@@H](O)C[C@]2(C)[C@@]1(O)C(=O)CO`, the Potency in assay [1] is 0.418 µM (active); in assay [7], 0.0264 µM (active); in assay [9] it was 0.0083 µM (active). Further, the Potency entry in assay [2], in assay [4], in assay [5], in assay [6], in [8] and in assay [10] was “inactive” each time. Further, the Potency result in assay [15], in assay [18], in [19], in [17], in assay [13] and in assay [14] was “inactive” in each case. Further, in [16], the viability is 118%.

On to `COc1nccc(-c2c(-c3ccc(F)cc3)ncn2C2CCNCC2)n1`, for which the Potency entry in assay [1], in assay [2], in assay [9] and in assay [17] was “inactive” throughout. The Potency is 13.2 µM (active) in assay [3]; 13.2 µM (active) in assay [10]; 16.6 µM (active) in [12]; 9.35 µM (active) in [16]; 14.8 µM (active) in assay [14].

For orientation: viability means a read-out of living cells in per cent, often relative to untreated cells.
